PubChem BioAssay (NCI)
About 83,000 compounds went through this panel and 20% of them were active in at least one assay; those are over-represented in the sample as a whole.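 Activity criterion: percent growth below 10, measured after cells in 96-well plates were exposed to a single compound concentration for 48 hours.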 Unmarked numbers belong to inactive results. Active and inactive are the calls of the source.

Legend:
Assay in all cases: NCI-60 one-dose screen, 48 h (100 = growth as untreated, 0 = no growth, -100 = all killed)
Settings in all cases: 10 µM unless noted
SR leukemia = test system: SR leukemia
RPMI-8226 leukemia = test system: RPMI-8226 leukemia
OVCAR-8 ovarian = test system: OVCAR-8 ovarian
OVCAR-5 ovarian = test system: OVCAR-5 ovarian
OVCAR-4 ovarian = test system: OVCAR-4 ovarian
SK-OV-3 ovarian = test system: SK-OV-3 ovarian
IGROV1 ovarian = test system: IGROV1 ovarian
OVCAR-3 ovarian = test system: OVCAR-3 ovarian
NCI/ADR-RES ovarian = test system: NCI/ADR-RES ovarian
T-47D breast = test system: T-47D breast
BT-549 breast = test system: BT-549 breast
MDA-MB-435 melanoma = test system: MDA-MB-435 melanoma
SW-620 colon = test system: SW-620 colon
MCF7 breast = test system: MCF7 breast
HCT-116 colon = test system: HCT-116 colon
KM12 colon = test system: KM12 colon

SMILES: ClCc1ccc(-c2ccc(Cn3cnc4nc(Cl)nc(Cl)c43)cc2)cc1
- growth (SR leukemia): -37.1% (active)
- growth (RPMI-8226 leukemia): -55.8% (active)
- growth (OVCAR-8 ovarian): -72.1% (active)
- growth (OVCAR-5 ovarian): -11.1% (active)
- growth (OVCAR-4 ovarian): 46.6%
- growth (SK-OV-3 ovarian): 72.5%
- growth (IGROV1 ovarian): 21%
- growth (OVCAR-3 ovarian): -77.6% (active)
- growth (NCI/ADR-RES ovarian): 24.8%
- growth (T-47D breast): -10.5% (active)
- growth (BT-549 breast): -44.8% (active)
- growth (MDA-MB-435 melanoma): -19.5% (active)
- growth (SW-620 colon): -46.8% (active)
- growth (MCF7 breast): -42.4% (active)
- growth (HCT-116 colon): -72.4% (active)
- growth (KM12 colon): -63% (active)

SMILES: CO[C@@H](C)Cn1c(=O)n(C)c2cnc3ccc(-c4cncc(C(C)(C)O)c4)cc3c21
- growth (SR leukemia): -2.77% (active)
- growth (RPMI-8226 leukemia): -16.8% (active)
- growth (OVCAR-8 ovarian): -13% (active)
- growth (OVCAR-5 ovarian): 5.28% (active)
- growth (OVCAR-4 ovarian): -14.6% (active)
- growth (SK-OV-3 ovarian): -36.5% (active)
- growth (IGROV1 ovarian): -25.7% (active)
- growth (OVCAR-3 ovarian): 8.39% (active)
- growth (NCI/ADR-RES ovarian): -1.12% (active)
- growth (T-47D breast): -21.9% (active)
- growth (BT-549 breast): -6.62% (active)
- growth (MDA-MB-435 melanoma): 0.636% (active)
- growth (SW-620 colon): 9.31% (active)
- growth (MCF7 breast): 6.25% (active)
- growth (HCT-116 colon): 3.72% (active)
- growth (KM12 colon): 5.54% (active)

SMILES: C[C@@H](Oc1cc(C(=O)Nc2ccc(C(=O)N3CCN(C)CC3)cc2)nnc1N)c1c(Cl)ccc(F)c1Cl
- growth (SR leukemia): 0.634% (active)
- growth (RPMI-8226 leukemia): 36.7%
- growth (OVCAR-8 ovarian): 63.1%
- growth (OVCAR-5 ovarian): 75.3%
- growth (OVCAR-4 ovarian): 78.2%
- growth (SK-OV-3 ovarian): 66.9%
- growth (IGROV1 ovarian): 86%
- growth (OVCAR-3 ovarian): 91.6%
- growth (NCI/ADR-RES ovarian): 76.5%
- growth (T-47D breast): 59.4%
- growth (BT-549 breast): 71.7%
- growth (MDA-MB-435 melanoma): 68.8%
- growth (SW-620 colon): 98.1%
- growth (MCF7 breast): 47.1%
- growth (HCT-116 colon): 49.4%
- growth (KM12 colon): 23%

SMILES: CS(=O)(=O)N1CCN(Cc2cc3nc(-c4cccc5[nH]ncc45)nc(N4CCOCC4)c3s2)CC1
- growth (SR leukemia): 18.6%
- growth (RPMI-8226 leukemia): 25%
- growth (OVCAR-8 ovarian): 27%
- growth (OVCAR-5 ovarian): 20.5%
- growth (OVCAR-4 ovarian): 47.8%
- growth (SK-OV-3 ovarian): -18.4% (active)
- growth (IGROV1 ovarian): -28.4% (active)
- growth (OVCAR-3 ovarian): 14.5%
- growth (NCI/ADR-RES ovarian): 32.1%
- growth (T-47D breast): -21.7% (active)
- growth (BT-549 breast): 18.2%
- growth (MDA-MB-435 melanoma): 22.4%
- growth (SW-620 colon): 38.8%
- growth (MCF7 breast): 5.28% (active)
- growth (HCT-116 colon): 28.3%
- growth (KM12 colon): 16.3%

SMILES: O=C(Cc1ccc(-c2ccc(OCCN3CCOCC3)cc2)cn1)NCc1ccccc1
- growth (SR leukemia): 6.9% (active)
- growth (RPMI-8226 leukemia): 14.5%
- growth (OVCAR-8 ovarian): 1.32% (active)
- growth (OVCAR-5 ovarian): 29.9%
- growth (OVCAR-4 ovarian): 47.9%
- growth (SK-OV-3 ovarian): -11.9% (active)
- growth (IGROV1 ovarian): 15.5%
- growth (OVCAR-3 ovarian): 20.3%
- growth (NCI/ADR-RES ovarian): 0.0856% (active)
- growth (T-47D breast): 34.2%
- growth (BT-549 breast): 3.61% (active)
- growth (MDA-MB-435 melanoma): -21.8% (active)
- growth (SW-620 colon): 21.3%
- growth (MCF7 breast): 10.7%
- growth (HCT-116 colon): 6.1% (active)
- growth (KM12 colon): 6.91% (active)

SMILES: C[C@H]1Oc2cc(cnc2N)-c2c(nn(C)c2C#N)CN(C)C(=O)c2ccc(F)cc21
- growth (SR leukemia): 6.17% (active)
- growth (RPMI-8226 leukemia): 92.6%
- growth (OVCAR-8 ovarian): 83.2%
- growth (OVCAR-5 ovarian): 58.3%
- growth (OVCAR-4 ovarian): 81.1%
- growth (SK-OV-3 ovarian): 55.1%
- growth (IGROV1 ovarian): 80.2%
- growth (OVCAR-3 ovarian): 108%
- growth (NCI/ADR-RES ovarian): 80.4%
- growth (T-47D breast): 84.4%
- growth (BT-549 breast): 103%
- growth (MDA-MB-435 melanoma): 80%
- growth (SW-620 colon): 90.4%
- growth (MCF7 breast): 60%
- growth (HCT-116 colon): 68.7%
- growth (KM12 colon): 9.06% (active)

SMILES: O=C(Cc1ccc(/C=C/C(=O)c2ncc[nH]2)cc1)Nc1ccc(S(F)(F)(F)(F)F)cc1
- growth (SR leukemia): 4.88% (active)
- growth (RPMI-8226 leukemia): -17.6% (active)
- growth (OVCAR-8 ovarian): 88.2%
- growth (OVCAR-5 ovarian): 86.8%
- growth (OVCAR-4 ovarian): 93.2%
- growth (SK-OV-3 ovarian): 101%
- growth (IGROV1 ovarian): 52.8%
- growth (OVCAR-3 ovarian): 80.3%
- growth (NCI/ADR-RES ovarian): 97.2%
- growth (T-47D breast): 57.6%
- growth (BT-549 breast): 64.3%
- growth (MDA-MB-435 melanoma): 56.1%
- growth (SW-620 colon): 10.4%
- growth (MCF7 breast): 12.4%
- growth (HCT-116 colon): -73.6% (active)
- growth (KM12 colon): 8.06% (active)

SMILES: Cc1cccc(Cl)c1NC(=O)c1cnc(Nc2cc(N3CCOCC3)cc(S(C)(=O)=O)c2)s1
- growth (SR leukemia): 43.3%
- growth (RPMI-8226 leukemia): 70.5%
- growth (OVCAR-8 ovarian): -2.17% (active)
- growth (OVCAR-5 ovarian): 15.6%
- growth (OVCAR-4 ovarian): 53.8%
- growth (SK-OV-3 ovarian): -23.8% (active)
- growth (IGROV1 ovarian): -49.1% (active)
- growth (OVCAR-3 ovarian): 32.1%
- growth (NCI/ADR-RES ovarian): 64.4%
- growth (T-47D breast): -15.6% (active)
- growth (BT-549 breast): 66.7%
- growth (MDA-MB-435 melanoma): 69.9%
- growth (SW-620 colon): 113%
- growth (MCF7 breast): 65%
- growth (HCT-116 colon): 13.2%
- growth (KM12 colon): 87.8%

SMILES: COc1cc2ncnc(Nc3cccc(Cl)c3F)c2cc1OC(=O)N1CCN(C)C[C@H]1C
- growth (SR leukemia): 62.6%
- growth (RPMI-8226 leukemia): 76.4%
- growth (OVCAR-8 ovarian): 64.2%
- growth (OVCAR-5 ovarian): 46.5%
- growth (OVCAR-4 ovarian): 103%
- growth (SK-OV-3 ovarian): -6.41% (active)
- growth (IGROV1 ovarian): 16.4%
- growth (OVCAR-3 ovarian): 69.5%
- growth (NCI/ADR-RES ovarian): 64.3%
- growth (T-47D breast): 28.5%
- growth (BT-549 breast): 93.8%
- growth (MDA-MB-435 melanoma): 94.3%
- growth (SW-620 colon): 94.2%
- growth (MCF7 breast): 63.2%
- growth (HCT-116 colon): 87.5%
- growth (KM12 colon): 87.8%
